Reference: PubChem BioAssay (NCI)
This is part of a sample that, as a whole, favours compounds with a hit. Of some 79,000 tested, about 15% had one in any assay. Cut-off read from the data, not from the text of the source: active = growth inhibition above about 70%; inactive = the rest.

Assays:
[1] = NCI Yeast Anticancer Drug Screen. Data for the rad50 strain (AID 155);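 note: 0% = growth of vehicle-only cultures of the same strain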; conditions: S. cerevisiae rad50 strain growth inhibition; at 50.0 µM; active compounds read high
Summary of the method: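 DNA repair mutant yeast, compound exposure, growth read-out; inhibition is taken relative to vehicle.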

[2] = NCI Yeast Anticancer Drug Screen. Data for the mec2-1 strain (AID 157); conditions: S. cerevisiae mec2-1 strain, at 50.0 µM, active compounds read high
Summary of the method: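 Readout is yeast growth inhibition, normalised to vehicle-treated controls, in the mec2-1 strain exposed to compound.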

[3] = NCI Yeast Anticancer Drug Screen. Data for the sgs1 mgt1 strain (AID 161);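 note: 0% = growth of cultures given vehicle only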; conditions: S. cerevisiae sgs1 mgt1 strain, at 50.0 µM, active compounds read high
Summary of the method: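 Growth of a repair-deficient yeast mutant was monitored after compound treatment and expressed as inhibition relative to vehicle-treated cultures.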

[4] = NCI Yeast Anticancer Drug Screen. Data for the cln2 rad14 strain (AID 165);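 note: 0% = growth equal to vehicle treated cultures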; conditions: S. cerevisiae cln2 rad14 strain, at 50.0 µM, active compounds read high
Summary of the method: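 Relative to vehicle controls, growth inhibition of compound-treated cln2 rad14 yeast was recorded.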

[5] = NCI Yeast Anticancer Drug Screen. Data for the bub3 strain (AID 167); conditions: S. cerevisiae bub3 mutant strain, at 50.0 µM, active compounds read high
Summary of the method: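 In this screen, a yeast mutant lacking normal mitotic checkpoint function is challenged with compound. Relative growth versus vehicle gives the inhibition value.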

[6] = NCI Yeast Anticancer Drug Screen. Data for the mlh1 rad18 strain (AID 175); conditions: S. cerevisiae mlh1 rad18 strain growth inhibition; at 50.0 µM; active compounds read high
Summary of the method: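 Test agents were incubated with a yeast strain of defined genotype (DNA damage repair defect). Inhibition of growth was derived by comparison with vehicle-exposed cultures.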

Measured: growth inhibition

OCCCNc1nc2cc(Br)ccc2c2ccc(Br)cc12
inactive: [1] 47.6% | [2] 4.75% | [3] 23.9% | [4] -3.65% | [5] 0.1% | [6] 19.1%

C=C(C)c1nc(N)nc(-c2cccc(-c3nc(N)nc(C(=C)C)n3)c2)n1
inactive: [1] -8.2% | [2] -8.35% | [3] 0.2% | [4] -67.6% | [5] -11% | [6] -0.8%

Nc1cccc(CCc2nc(N)nc(N)c2-c2ccc(Cl)cc2)c1
inactive: [1] 0.6% | [2] 21.6% | [3] 13.8% | [4] 3.2% | [5] 8.85% | [6] -14.3%

O=C1C(c2[nH]c3ccc(F)cc3c2O)=Nc2ccc(F)cc21
inactive: [1] 8.7% | [2] 10.9% | [3] 22.9% | [4] 9.4% | [5] 0% | [6] 19.1%

O=[N+]([O-])c1ccc(N/N=C/c2ccc(CO)cc2)c([N+](=O)[O-])c1
inactive: [1] 4% | [2] -5.65% | [3] 18.1% | [4] -13.9% | [5] 6.1% | [6] 17.2%

COc1ccc(C(=O)/C=C/c2ccc(OCCCCCCCCCCOc3ccc(/C=C/C(=O)c4ccc(OC)cc4)cc3)cc2)cc1
inactive: [1] -14.2% | [2] -14.8% | [3] -17% | [4] -15.2% | [5] -30.4% | [6] -17.4%

CCN(CC)CCCO
inactive: [1] 27.8% | [2] -12.3% | [3] -7.75% | [4] -8.8% | [5] -4.6% | [6] 20.1%

CCOC(=O)CCC1(CCC(=O)OCC)CCCCCCCCC(CCC(=O)OCC)(CCC(=O)OCC)C(=O)C1=O
inactive: [1] 12.9% | [2] 12.3% | [3] -14.7% | [4] 38% | [5] -4.7% | [6] -1.3%

Nc1ncnc2c1nnn2C1CCC(CP(=O)(O)O)C1 (stereo not drawn)
inactive: [1] 8.05% | [2] 4.45% | [3] -4.65% | [4] 17.9% | [5] 7.3% | [6] 21.6%

O=C1CCCC2=C1C(c1ccc(Cl)c(Cl)c1)C1=C(CCCC1=O)O2
inactive: [1] 1.05% | [2] 7.05% | [3] -7.25% | [4] -18.5% | [5] 12.6% | [6] 6.45%

OCC1C2C=CC(C3C=CC32)C1CO (stereo not drawn)
inactive: [1] 8.4% | [2] -9.8% | [3] -5.7% | [4] -89.7% | [5] -1.6% | [6] 4.25%

COC(=O)c1ccccc1NC(=O)C1CCCCC1=O (stereo not drawn)
inactive: [1] 1.55% | [2] -1.2% | [3] -0.1% | [4] -21.5% | [5] 12.3% | [6] 0.6%

COc1ccc2c(=O)c(O)c(-c3ccc(OC)c(OC)c3)oc2c1
inactive: [1] 12.7% | [2] 5.35% | [3] -18.6% | [4] -9.1% | [5] -1.25% | [6] 18.4%

Nc1ccc(-c2nc3ccccc3[nH]2)cc1
inactive: [1] -2.55% | [2] 17.8% | [3] 3.1% | [4] 9% | [5] 18.9% | [6] -0.8%

COc1cc(N=Nc2c(Cl)cc([N+](=O)[O-])cc2Cl)c(OC)cc1N=Nc1ccc(N)nc1N
inactive: [1] 23.4% | [2] 28% | [3] 7.05% | [4] 5.9% | [5] 3.85% | [6] 9.45%

CC1(C)C[C@H](OC2CCCCO2)[C@H]2O[C@@]2(C)C1 (stereo partly drawn)
inactive: [1] 10.8% | [2] 4.3% | [3] -29.8% | [4] 1.1% | [5] 18.4% | [6] 3.95%

COc1cccc(Oc2c(O)c3ccc(OC)cc3oc2=O)c1
inactive: [1] 1% | [2] 11.2% | [3] -2.1% | [4] 27.2% | [5] 0.05% | [6] 8.75%

COC(=O)CCc1onc(Br)c1CCl
inactive: [1] 17.8% | [2] 9.05% | [3] -7.55% | [4] 0.35% | [5] 9.95% | [6] 9.5%

O=S(=O)(NCC(Cl)CCl)c1ccccc1 (stereo not drawn)
inactive: [1] 0.7% | [2] -2.8% | [3] -12.7% | [4] 3.85% | [5] 3.55% | [6] 5%

Cc1cc2ccccc2n1S(=O)(=O)c1ccccc1
inactive: [1] 54% | [2] 45.4% | [3] 18.4% | [4] 35% | [5] 61% | [6] 66.3%

O=S(=O)(O)c1ccccc1O
inactive: [1] -0.1% | [2] -3.35% | [3] -2.75% | [4] -44.4% | [5] -19.9% | [6] 1.95%

O=C(NCCCCCCNC(=O)c1ccccn1)c1ccccn1
inactive: [1] 0.25% | [2] -9.9% | [3] 9.05% | [4] -7.15% | [5] -14.8% | [6] -0.8%

ClC1=CC(Cl)=C2N=C(N3CCCC3)N=C3N=C(C(Cl)(Cl)Cl)N=C1N32
inactive: [1] -2.8% | [2] 22.6% | [3] 3.6% | [4] -13.4% | [5] 3.2% | [6] -20.4%

CC(=O)c1cc(C(C)(C)C)ccc1O
inactive: [1] 17.8% | [2] 4.8% | [3] 7.8% | [4] 9.65% | [5] 26.1% | [6] 12.8%

c1ccc(C2SCc3nc4cc5ccccc5cc4n32)cc1 (stereo not drawn)
inactive: [1] -21.6% | [2] 6.4% | [3] 17.1% | [4] 12% | [5] -17% | [6] 16.8%

CS(=O)(=O)N1CCCN(S(C)(=O)=O)COC1
inactive: [1] 6.2% | [2] -6.65% | [3] -8.75% | [4] -2.45% | [5] 13.4% | [6] -0.35%

CC(O)C(C)C(N)C(=O)O (stereo not drawn)
inactive: [1] 3.7% | [2] 2% | [3] -1.05% | [4] -0.85% | [5] -0.3% | [6] 18.4%

CC(C)(C)c1cc(Br)c(O)c(CN(Cc2cc(C(C)(C)C)cc(Br)c2O)C2CCCCC2)c1
inactive: [1] 16.1% | [2] -24.9% | [3] -34.2% | [4] -14.2% | [5] -35.2% | [6] 1.35%

c1ccc2sc(-c3nc4ccccc4s3)nc2c1
inactive: [1] 26.3% | [2] 11.7% | [3] 5.55% | [4] -21.7% | [5] 8.3% | [6] 12.4%

COCC(=O)Nc1ccccc1
inactive: [1] -13.5% | [2] 6.05% | [3] 2.1% | [4] 1.55% | [5] 6.8% | [6] -6%

O=S1c2ccccc2NC(c2ccc3ccccc3c2)CC1c1ccccc1 (stereo not drawn)
inactive: [1] -46.2% | [2] -22.1% | [3] -6.75% | [4] 1.9% | [5] 5.05% | [6] -18.2%

CCC1=NS(=O)(=O)c2c(ncn2C)N1
inactive: [1] 11% | [2] 8.55% | [3] -5.6% | [4] 11.3% | [5] 0.15% | [6] 1.35%

COc1ccc(C2C(Cl)C(=O)N2n2cnc3ccccc3c2=O)cc1OC (stereo not drawn)
inactive: [1] -20.7% | [2] -0.35% | [3] 0.1% | [4] 8.9% | [5] -10.9% | [6] -21.6%

COc1nc(NC2OC(CO)C(O)C(O)C2O)c(C(C)=O)c(=O)[nH]1 (stereo not drawn)
inactive: [1] 2.8% | [2] 1.05% | [3] 12.6% | [4] -0.1% | [5] -14.8% | [6] -3.95%

COc1cc(C=O)ccc1OC(=O)Nc1ccc(F)c([N+](=O)[O-])c1
inactive: [1] 0.8% | [2] 30.4% | [3] 19.1% | [4] -2.45% | [5] 28.1% | [6] 14.7%

CCCCN(CCCC)CC1OCCO1
inactive: [1] -6.35% | [2] -0.5% | [3] -2.45% | [4] -16.6% | [5] 2.7% | [6] -2.6%

CCCCCCCCCCCCCCCCCC(=O)OCCCC
inactive: [1] 6.35% | [2] -9.9% | [3] -20.1% | [4] -20.4% | [5] 0.2% | [6] -22%

COc1ccc(OC)c(C(=O)C2=C(c3cc(OC)ccc3OC)CCC2)c1
inactive: [1] 7.3% | [2] 38.4% | [3] 33.2% | [4] 2.1% | [5] 44.4% | [6] 28.4%
